54 molecules from PubChem BioAssay AID624170 (National Center for Advancing Translational Sciences (NCATS), 2012) can be followed below.

Each structure is given as a SMILES string. Several values for one entry are separate records, joined by “and”; a condition that tells them apart may be missing. Equal values may be shown once. Among all 410,000 compounds or so, about 850 (0.21%) were called active. A call without a number means that no potency is given here. About 2% were inconclusive and are not listed. Calls come from the whole dose curve; as a rule, active = well fitted inhibition curve with a large enough effect; inconclusive = small, poorly fitted or top-dose-only effect, or another doubt; inactive = no such curve, though single readings can be large or run the other way. The sample as a whole holds a higher share of actives than the screen did. The source holds several records for some structures; these can differ, active in one and inactive in another.
Potency is the fitted concentration of half-maximal effect.

Chain of Glutaminase kidney isoform, mitochondrial (Homo sapiens) (O94925 whole entry, looked up, canonical isoform): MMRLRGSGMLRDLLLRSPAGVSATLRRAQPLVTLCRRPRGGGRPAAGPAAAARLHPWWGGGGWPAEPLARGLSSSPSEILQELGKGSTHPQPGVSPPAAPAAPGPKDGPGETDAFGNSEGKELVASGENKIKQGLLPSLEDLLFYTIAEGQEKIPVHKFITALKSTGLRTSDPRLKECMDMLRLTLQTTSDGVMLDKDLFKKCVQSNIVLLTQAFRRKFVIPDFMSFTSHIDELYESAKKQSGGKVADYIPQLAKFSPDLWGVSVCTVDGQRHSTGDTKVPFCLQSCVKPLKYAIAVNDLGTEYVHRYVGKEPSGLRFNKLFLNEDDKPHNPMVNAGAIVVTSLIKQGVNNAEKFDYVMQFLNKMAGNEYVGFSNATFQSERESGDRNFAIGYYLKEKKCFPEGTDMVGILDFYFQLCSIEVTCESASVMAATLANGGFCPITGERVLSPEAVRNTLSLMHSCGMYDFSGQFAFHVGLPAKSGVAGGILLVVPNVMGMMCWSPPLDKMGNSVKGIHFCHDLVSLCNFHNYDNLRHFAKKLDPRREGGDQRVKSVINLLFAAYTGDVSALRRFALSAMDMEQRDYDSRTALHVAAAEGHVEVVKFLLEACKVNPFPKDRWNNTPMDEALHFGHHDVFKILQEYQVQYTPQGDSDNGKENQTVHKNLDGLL

For the assay, the target named is Glutaminase kidney isoform, mitochondrial (Homo sapiens) (UniProt O94925). Briefly: qHTS for Inhibitors of Glutaminase (GLS). Particulars: GLS enzymatic activity, qHTS titration; series mostly up to 45.5 µM. From the text:
Glutaminase (GLS) catalyzes the hydrolysis of glutamine into glutamate and ammonia. It plays a critical role in glutaminolysis, which is an important energy source for proliferating cells. It was shown that c-Myc, an oncogenic transcription factor known to regulate microRNAs and to stimulate cell proliferation, increases glutamine metabolism by stimulating the expression of GLS via direct suppression of miR23a and miR23b.
GLS is also thought to play a pathogenic role on HAD using a human HIV-1 infected macrophage system. […] GLS inhibition limits glutamate release and provides neuroprotection against HIV-1 infected macrophages.
The overall goal of this project is to identify small molecule inhibitors of GLS through quantitative high throughput screening (qHTS) of the MLSMR. A validated potent and selective inhibitor can be used as a tool molecule to further study the pharmacology of its target as well as explore its potential therapeutic application in cancer and inflammatory neurological disorders, such as HIV1-associated dementia (HAD) and multiple sclerosis.
NIH Chemical Genomics Center [NCGC]
NIH Molecular Libraries Probe Centers Network [MLPCN]
Assay Submitter (PI): Barbara S. Slusher, Johns Hopkins University
Three 3 uL of hKGA is dispensed into black well 1536-well plates in 45 mM KH2PO4 (pH 8.2), 0.02% Tween-20. Then 23 nL of compounds are added through pin tool transfer. To this, 1 uL of 1mM L-Glutamine and 1 uL of a solution of L-Glutamateoxidase, HRP, Amplex red are added. Plate is centrifuged for 25 sec before an initial fluorescence read is obtained on the ViewLux, after 30 min of RT incubation, the final read is taken on the ViewLux.
As for `CCOc1ccc(-n2c(C)nc3c(cnn3-c3ccc(C)cc3)c2=O)cc1`, the Potency result was “inactive”. `O=P(O)(O)OC[C@H](O)CO`: the Potency entry was “inactive”. To `CCOC(=O)c1ccc(NC(=O)CSc2nc3c([nH]c4ccccc43)c(=O)n2C)cc1` belongs “inactive”. Regarding `CC1(C)SC2C(NC(=O)COc3ccccc3)C(=O)N2C1C(=O)O` (centres undefined), the Potency entry is “inactive and 8.91 µM (active)”. Regarding `O=C(Nc1ccccc1Cl)N1CCC(CN2CCCCC2)CC1`, the Potency entry is “inactive”. `COCCCn1c(Cc2csc(Nc3cccc(Cl)c3)n2)nnc1SCC(=O)OC1CCCCC1`: the Potency was 12.6 µM (active). To `NC(=O)[C@H]1CC2(CC(c3cccc(NC(=O)[C@H]4CCC(=O)N4)c3)=NO2)CN1C(=O)c1ccccc1C(=O)c1ccccc1` (some centres undefined) belongs “inactive”.

For `Cc1nc(N2CCOCC2)c2c(C(=O)NCc3cccc(Cl)c3)c(C)oc2n1`, the Potency entry is “inactive”. As for `COc1ccc(S(=O)(=O)NCc2cccn2Cc2cccc(C)c2)cc1Cl`, the Potency result was “inactive”. To `CC(=O)c1ccc(NC(=O)COc2ccccc2-c2nc(-c3ccccc3)no2)cc1` belongs “inactive”. Take `CC(C)c1ccc(NS(=O)(=O)c2ccc3[nH]cc(C(=O)NC4CCCC4)c(=O)c3c2)cc1`: the Potency result was “inactive”. For the molecule `COc1ccc(OC)c([C@H](O)CNC(=O)CN)c1`, the Potency result is “inactive”.

Regarding `COc1ccc(-n2c(O)c(C=NCC(c3ccco3)N3CCCC3)c3ccccc3c2=O)cc1OC` (centres undefined), the Potency entry was “inactive”. For `CC[C@]1(C)CC(=O)NC1=O`, the Potency entry is “inactive”. In the case of `OCC(CO)NC1C[C@](O)(CO)[C@@H](O)[C@H](O)[C@H]1O` (some centres undefined) it was “inactive”. For the molecule `CCC(C)C1OC2(C=CC1C)CC1CC(C/C=C(/C)C(OC3CC(OC)C(OC4CC(OC)C(NC(C)=O)C(C)O4)C(C)O3)C(C)/C=C\C=C3\COC4C(O)C(C)=CC(C(=O)O1)C34O)O2` (centres undefined), the Potency result was “inactive”. To `CC(=O)OCC(=O)[C@@]1(O)CC[C@@H]2[C@H]3CCC4=CC(=O)C=C[C@]4(C)[C@]3(F)[C@@H](O)C[C@@]21C` belongs “inactive”; to `Cc1ccc(Cl)cc1NC(=O)CCC(=O)N1CC(C)Sc2ccccc21` (centres undefined), “inactive”. For `FCOC(C(F)(F)F)C(F)(F)F`, the Potency entry is “inactive”. To `COc1cc(Cl)c(C)cc1NC(=O)CCc1nc2cccnc2n1Cc1cccs1` belongs “inactive”. To `COC(=O)Cc1ccc(OCC(=O)NC2CCCC2)cc1` belongs “inactive”; to `Cc1cccc(C(C)C)c1NC(=O)C(NS(=O)(=O)c1cccc2nsnc12)c1ccccc1` (centres undefined), “inactive”; to `COc1ccc(-n2c(SCC(=O)Nc3ccc(Cl)c(C)c3)nc3n[nH]c(C)c3c2=N)cc1`, “inactive”.

Regarding `CCOc1ccc(N/C(N)=N/c2nc(C)c(C)c(=O)[nH]2)cc1`, the Potency result is “inactive”. As to `CCOc1ccc(-n2c(SCC(=O)NCc3ccccc3)nc3n[nH]c(C)c3c2=N)cc1`, the Potency entry was “inactive”.

With `CCN(C(=O)COC(=O)/C=C/c1nc2ccccc2s1)C1CCS(=O)(=O)C1` (centres undefined), the Potency result is “inactive”.

Regarding `C[C@@H]1C[C@H]2[C@@H]3C[C@H](F)C4=CC(=O)C=C[C@@]4(C)[C@]3(F)[C@H](O)C[C@]2(C)[C@@]1(O)C(=O)CO`, the Potency entry is “inactive”. As for `CCOC(=O)Cc1cccc(-c2cc(CCCCCCc3ccc(O[C@H]4O[C@H](COC(C)=O)[C@@H](OC(C)=O)[C@H](OC(C)=O)[C@@H]4OC(C)=O)c(-c4cccc(CC(=O)OCC)c4)c3)ccc2O[C@H]2O[C@H](COC(C)=O)[C@@H](OC(C)=O)[C@H](OC(C)=O)[C@@H]2OC(C)=O)c1`, the Potency entry is “inactive”.

In the case of `CC(C)OCCCNc1nc2c(c(=O)n(Cc3ccccc3F)c(=O)n2C)n1C`, the Potency was 12.6 µM (active).

For the molecule `O=C(Nc1ccccc1Cl)N1CCC(CN2CCCC2)CC1`, the Potency result was “inactive”. As to `CCN1C(=O)c2cccc3c(S(=O)(=O)Nc4ccccc4O)ccc1c23`, the Potency was 11.2 µM (active). In the case of `COCCCn1c(SCC(=O)NC2CCCC2)nnc1-c1ccccc1` it was “inactive”; in that of `O=C(/C=C/c1cccc(F)c1)NC1CC1`, “inactive”; in that of `C=C1C(=CC=C2CCC[C@@]3(C)[C@@H]2CC[C@H]3[C@H](C)CCCC(C)C)C[C@@H](O)C[C@@H]1O`, “inactive”. To `Cc1cc(C)c2nc(SCC(=O)N(C)C3CCS(=O)(=O)C3)cc(C)c2c1` (centres undefined) belongs “inactive”; to `Cc1nnc(C(=O)NC(C)(C)c2nc(C(=O)NCc3ccc(F)cc3)c(O)c(=O)n2C)o1`, “inactive”. To `Cc1c(Cl)cccc1NC(=O)C1CCCN(c2ncnc3onc(C)c23)C1` (centres undefined) belongs “inactive”; to `Cn1c(SCC(=O)N/N=C/c2ccc(O)c(O)c2)nc2ccccc21`, 17.8 µM (active); to `Cc1cc(C)c2nc(-c3ccco3)cc(C(=O)O)c2c1`, 11.2 µM (active).

Consider `CC1(C)OC2CC(=O)OC[C@@]23C1CC(=O)[C@]1(C)C3CC[C@@]2(C)C(c3ccoc3)OC(=O)C3O[C@@]321` (some centres undefined), for which the Potency result is “inactive”.

Turning to `Oc1ccc(/C=N/Nc2ccc(C(F)(F)F)cn2)cc1O`, the Potency was 11.2 µM (active). In the case of `CCC(=O)Nc1cccc(C2=NOC3(C2)C[C@@H](C(N)=O)N(C(=O)c2cc([N+](=O)[O-])cc([N+](=O)[O-])c2C)C3)c1` (some centres undefined) it was “inactive”; in that of `COc1ccc(OC)c(NC(=O)Cn2c(=O)n(Cc3ccccc3)c(=O)c3ccccc32)c1`, “inactive”. As for `COc1ccc2c(c1)c(=O)c(S(=O)(=O)c1ccc(F)cc1)cn2CC(=O)Nc1ccc(C)cc1C`, the Potency entry is “inactive”. As for `Cc1ccc(-n2c(SCC(=O)NCCC3=CCCCC3)nc3n[nH]c(C)c3c2=N)cc1Cl`, the Potency entry is “inactive”. On to `CC(C)(C)C1C/C(=C/c2ccco2)C(=O)/C(=C/c2ccco2)C1` (centres undefined), for which the Potency is 22.4 µM (active). As for `CC1(C)S[C@@H]2[C@H](NC(=O)COc3ccccc3)C(=O)N2C1C(=O)OCc1ccccc1` (some centres undefined), the Potency result was “inactive”.

Turning to `Cc1cccc(C(=O)Nc2ccc(-c3nc4ccccc4s3)c(C)c2)c1`, the Potency entry is “inactive”.

Turning to `COCCn1c(Cc2cccn2C)nnc1SCC(=O)Nc1nccs1`, the Potency result is “inactive”. On to `CCOC(=O)c1cc2c(=O)n3ccccc3nc2n(CC2CCCO2)c1=NC(=O)c1ccc(C(C)(C)C)cc1` (centres undefined), for which the Potency result was “inactive”.

For `CNC(=O)CN1C(=O)c2cccnc2Sc2ccccc21`, the Potency entry is “inactive”. To `CC1(C)OC[C@@H](COC(=O)CCc2ccc(OC[C@@H](O)CNCCNC(=O)N3CCOCC3)cc2)O1` belongs “inactive”. To `CCOC(=O)CN1C(C(=O)c2ccccc2)=C(OC(=O)C(C)(C)C)c2ccccc2S1(=O)=O` belongs “inactive”; to `C=CC1=C(C(=O)O)N2C(=O)[C@@H](NC(=O)/C(=N\OCC(=O)O)c3csc(N)n3)[C@H]2SC1`, 12.6 µM (active).
